Results as given in ChEMBL document CHEMBL1157539, “Thousands of chemical starting points for antimalarial lead identification” (Nature, 2010).

Key:
Format in all cases: functional
Plasmodium falciparum [1] = assay: GSK_TCMDC: Inhibition of Plasmodium falciparum 3D7 in whole red blood cells, using parasite LDH activity as an index of growth. Test compounds present at 2uM
Plasmodium falciparum [2] = assay: GSK_TCMDC: Inhibition of Plasmodium falciparum Dd2 in whole red blood cells, using parasite LDH activity as an index of growth. Test compounds present at 2uM
HepG2 = assay: GSK_TCMDC: Percent inhibition of human HepG2 cell line. Test compounds present at 10uM.

Row | Structure (SMILES) | Inhibition (Plasmodium falciparum [1]) | Inhibition (Plasmodium falciparum [2]) | Inhibition (HepG2)
1 | COc1ccc(-c2ccnc(-c3cccc(-c4ccccn4)n3)c2)cc1 | 97% | 84% | 44%
2 | O=C(NC1CCN(CCC[C@]2(c3ccc(Cl)c(Cl)c3)CCCN(C(=O)c3ccccc3)C2)CC1)c1ccc(Cl)cc1 | 95% | 4% | 56%
3 | Cc1cccc(NC(=O)N(Cc2cc3cc(C)cc(C)c3[nH]c2=O)C2CC2)c1 | 97% | 94% | 3%
4 | COc1ccc2nccc([C@@H](O)CN3CCC(NC(=O)c4cc5c(Cl)cc(Cl)cc5[nH]4)CC3)c2c1 | 100% | 98% | 22%
5 | COc1ccc(CNCCc2cccs2)cc1-c1ccc(OC)c(S(=O)(=O)NCCN2CCCC2)c1.O=C(O)C(F)(F)F | 96% | 19% | 16%
6 | CN(CCC(CCN1CCC(c2c[nH]c3ccccc23)CC1)c1ccccc1)C(=O)Nc1ccc(Cl)c(Cl)c1 (configuration not stated) | 91% | 21% | 50%
7 | COc1ccc(-c2ccc(CNCc3ccc(F)cc3)cc2)cc1S(=O)(=O)NCCN1CCCC1.O=C(O)C(F)(F)F | 98% | 33% | 24%
8 | CN(Cc1cccc(C#N)c1)C1CCN(c2cc(NC(=O)c3ccc(F)cc3)ccn2)CC1.O=C(O)C(F)(F)F | 97% | 23% | 4%
9 | CCOC(=O)c1nc(-c2ccc(-c3ccccc3)cc2)[nH]c1N.Cl | 98% | 2% | 0%
10 | COc1ccc2[nH]ccc(=NN=Cc3ccc(F)cc3)c2c1 | 98% | 54% | 2%
11 | CC(C)NCc1cccc(-c2cccc(-c3nc4cc(F)ccc4[nH]3)c2)c1.O=C(O)C(F)(F)F | 100% | 85% | 20%
12 | CCc1nn2c(Nc3ccncc3)cc(C)nc2c1-c1ccccc1 | 100% | 98% | 4%
13 | COc1ccc(-c2nc3cccnc3n2CC(=O)Nc2cc(Cl)c(Cl)cc2Cl)c(OC)c1 | 100% | 17% | 99%
14 | COc1ccc(Cn2ncc3c4c(N)nc(N)nc4ccc32)cc1OC | 94% | 95% | 68%
15 | Cc1nc2nc(N)nc(N)c2c(C)c1Cc1cccc(F)c1.Cl | 96% | 1% | 65%
16 | COc1ccc(Nc2nc(NN=Cc3cc(Br)c(O)cc3O)nc(Nc3ccc([N+](=O)[O-])cc3)n2)cc1 | 97% | 23% | 30%
17 | Br.C=CCc1cc(C)ccc1OCCCON1C(N)=NC(N)=NC1(C)C | 96% | 96% | 64%
18 | O=C(Nc1ccc(S(=O)(=O)N2CCCC2)cc1)c1cc(-c2cccnc2)nc2ccc(Cl)cc12 | 97% | 95% | 4%
19 | CCN1CCN(Cc2ccc(NC(=O)c3cc4ccc5cccnc5c4[nH]3)cc2)CC1 | 100% | 97% | 0%
20 | Cl.N=C(N)Nc1ccc(OCCCCCOc2ccc(NC(=N)N)cc2)cc1 | 99% | 100% | 12%
21 | CCNc1cc(C(=O)N[C@@H](Cc2ccccc2)[C@H](O)CNC2CCCC2)cc(N2CCCC2=O)c1 | 98% | 98% | 8%
22 | CCOC(=O)CN(c1ccc(Br)cc1OCCOc1cc(Br)ccc1N(CC(=O)OCC)C(C)C(=O)OCC)C(C)C(=O)OCC (configuration not stated) | 94% | 6% | 0%
23 | Cc1noc(C)c1-c1ccc2c(Nc3ccc(C(F)(F)F)cc3)c(C(N)=O)cnc2c1.Cl | 100% | 95% | 1%
24 | CCc1ccc(C2CCN(CCCCNC(=O)c3ccc(NC(=O)c4ccc(Cl)cc4)cc3)CC2)c(OCC(=O)OC)c1 | 95% | 12% | 32%
25 | Cc1ccccc1CNc1noc(-c2c(F)cccc2Cl)n1 | 97% | 90% | 14%
26 | O=C(NC1CC1)c1ccc(Nc2nccc(-c3c(-c4cccc(NC(=O)c5c(F)cccc5F)c4)nn4ccccc34)n2)cc1 | 94% | 96% | 84%
27 | COc1ccc2[nH]c(-c3ccccc3)cc(=NN=Cc3ccncc3)c2c1 | 99% | 27% | 14%
28 | O=C(NC1CCC(N2CCC(c3nc4ccccc4s3)CC2)CC1)c1cc2ccccc2[nH]1 (configuration not stated) | 94% | 37% | 23%
29 | CCCCc1ccc(-c2nc(NC(=O)Nc3[nH]c(-c4ccccc4)nc3C(=O)OCC)c(C(=O)OCC)[nH]2)cc1 | 95% | 26% | 0%
